Measurements from PubChem BioAssay (NCATS).
Results filed as inconclusive are left out. Entries that show only a call come without a potency. Values without a mark were called inactive. Activity calls are given as the source filed them. Unless noted, calls follow the shape of the dose curve; as a rule, active = well fitted curve in the direction sought with a large enough effect; inconclusive = small, poorly fitted or top-dose-only effect, or another doubt; inactive = no such curve, though single readings can be large; an effect the other way counts as inactive or inconclusive.

Assays:
[1] = qHTS for Inhibitors of Plasmodium falciparum (DD2) proliferation (AID 504314); also: potency is read from the fitted curve at half-maximal effect;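 as to activity, negative = inhibition: parasite DNA measured by SYBR Green fluorescence after red cell lysis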
Method in brief: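 Erythrocytes infected with P. falciparum Dd2 (0.3% parasitemia, 2.5% hematocrit) exposed to compound 72 h at 37C, 5% CO2. Parasite DNA quantified by SYBR Green fluorescence after saponin/Triton lysis overnight; normalized to 0.29 uM artemisinin and DMSO.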

[2] = qHTS for Inhibitors of Plasmodium falciparum (GB4) proliferation (AID 504315); also: nearly all actives have a fitted effect of over 50% in size; also: potency is read from the fitted curve at half-maximal effect
Method in brief: (§1)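 Erythrocytes infected with P. falciparum line (0.3% parasitemia, 2.5% hematocrit final) incubated with compounds 72 h at 37 °C, 5% CO2; SYBR Green lysis buffer added, fluorescence read next day. Normalized to 0.29 uM artemisinin and DMSO.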

[3] = qHTS for Inhibitors of Plasmodium falciparum (7G8) proliferation (AID 504316); also: nearly all actives have a fitted effect of over 65% in size; also: potency is read from the fitted curve at half-maximal effect
Method in brief: as §1

[4] = qHTS for Inhibitors of Plasmodium falciparum (HB3) proliferation (AID 504318); also: nearly all actives have a fitted effect of over 60% in size; also: potency is read from the fitted curve at half-maximal effect
Method in brief: as §1

[5] = qHTS for Inhibitors of Plasmodium falciparum (CP250) proliferation (AID 504320); also: potency is read from the fitted curve at half-maximal effect
Method in brief: as §1

[6] = molecular target: Atrial natriuretic peptide receptor 1 (Homo sapiens) (UniProt P16066); test: Natriuretic polypeptide receptor (hNpr1) antagonism - Pilot CMLD screen (AID 1347052; calls by dose curve;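 also: HEK293 cells with hNpr1 stimulated by hNppA peptide at 0.1 nM; cGMP level read as GloSensor luciferase luminescence after agonist stimulation; series mostly up to about 9.2 µM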)
Sequence of Atrial natriuretic peptide receptor 1 (Homo sapiens) (P16066 whole entry, looked up): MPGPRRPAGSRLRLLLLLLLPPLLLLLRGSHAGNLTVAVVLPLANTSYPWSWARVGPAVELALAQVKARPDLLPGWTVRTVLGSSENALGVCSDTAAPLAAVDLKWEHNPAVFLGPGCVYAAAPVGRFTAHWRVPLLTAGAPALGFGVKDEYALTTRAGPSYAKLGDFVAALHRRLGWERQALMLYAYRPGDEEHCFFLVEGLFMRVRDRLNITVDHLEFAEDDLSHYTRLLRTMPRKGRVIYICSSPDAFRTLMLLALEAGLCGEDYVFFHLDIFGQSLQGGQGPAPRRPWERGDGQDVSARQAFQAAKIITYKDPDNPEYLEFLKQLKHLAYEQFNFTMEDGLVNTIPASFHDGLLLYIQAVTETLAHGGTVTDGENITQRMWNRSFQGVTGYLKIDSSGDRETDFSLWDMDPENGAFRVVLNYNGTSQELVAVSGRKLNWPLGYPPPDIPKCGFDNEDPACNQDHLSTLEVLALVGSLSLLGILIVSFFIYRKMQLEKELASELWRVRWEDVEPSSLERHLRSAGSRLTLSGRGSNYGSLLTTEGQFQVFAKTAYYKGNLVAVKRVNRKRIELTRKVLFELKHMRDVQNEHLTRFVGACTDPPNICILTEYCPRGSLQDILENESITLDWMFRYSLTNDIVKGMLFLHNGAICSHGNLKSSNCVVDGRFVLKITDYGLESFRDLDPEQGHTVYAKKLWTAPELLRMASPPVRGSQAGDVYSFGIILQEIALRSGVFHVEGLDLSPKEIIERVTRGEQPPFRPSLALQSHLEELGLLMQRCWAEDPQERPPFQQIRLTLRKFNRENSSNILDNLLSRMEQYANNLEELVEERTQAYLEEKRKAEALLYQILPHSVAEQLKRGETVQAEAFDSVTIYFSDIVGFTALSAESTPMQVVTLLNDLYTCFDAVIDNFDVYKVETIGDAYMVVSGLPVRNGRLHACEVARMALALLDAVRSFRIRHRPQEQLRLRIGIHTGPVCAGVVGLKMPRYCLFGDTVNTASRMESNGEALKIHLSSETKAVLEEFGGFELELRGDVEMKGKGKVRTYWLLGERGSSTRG

Row | Structure (SMILES) | Potency [1] | Potency [2] | Potency [3] | Potency [4] | Potency [5] | Potency [6] | activity, negative = inhibition [1]
1 | COC(=O)CCCC1=CC2=CC(=O)C(C)(OC(=O)c3cccs3)C(=O)C2=CN1CCN1CCOCC1 (configuration not stated) | inactive | inactive | inactive | inactive | inactive | inactive | –
2 | CC1(OC(=O)C2CCCC2)C(=O)C=C2C=C(c3ccsc3)N(C3CCCC3)C=C2C1=O (configuration not stated) | – | inactive | inactive | inactive | inactive | inactive | -4.53% [at 1.12 µM]
3 | COC(=O)C1=C(C(=O)OC)[C@@H]2N(Cc3ccccc3)c3ccccc3[C@@]23C[C@@H](C(=O)OC)N(C(=O)c2cccs2)C3=N1 | – | inactive | inactive | inactive | inactive | inactive | -0.326% [at 1.12 µM]
4 | CCCCC1=CC2=CC(=O)C(C)(OC(=O)c3cnc4ccccc4n3)C(=O)C2=CO1 (configuration not stated) | inactive | inactive | inactive | inactive | inactive | inactive | –
5 | COC(=O)CC=C1c2ccc(OC)cc2[C@@H](OC)[C@@H]1C | inactive | inactive | inactive | inactive | inactive | inactive | –
6 | C=CCN(C)C1=NC(c2ccccc2)C(C(=O)OC)=C(C)N1CCOC (configuration not stated) | inactive | inactive | inactive | inactive | inactive | inactive | –
7 | O=C1N[C@H](Cc2ccccc2)C(=O)N1Cc1cccc2ccccc12 | inactive | inactive | inactive | inactive | inactive | inactive | –
8 | C=CCN1C(=O)[C@@]2(CC(C)=CC[C@@H](C)O2)c2ccccc21 | inactive | inactive | inactive | inactive | inactive | inactive | –
9 | CC(=O)C1=C(C)N(Cc2ccccc2)C(=O)NC1c1cccs1 (configuration not stated) | inactive | inactive | inactive | inactive | inactive | inactive | –
10 | CC(=O)C1=C(C)N(Cc2ccccc2)C(=O)NC1c1ccco1 (configuration not stated) | inactive | inactive | inactive | inactive | inactive | inactive | –
11 | COC(=O)N[C@@H](c1ccc2ccccc2c1)C(C(C)=O)C(=O)OC (some centres not stated) | inactive | inactive | inactive | inactive | inactive | inactive | –
12 | COC(=O)CCCC1=CC2=C(c3ccccc3)C(=O)C(C)(OC(=O)C3CCCC3)C(=O)C2=CN1C1CCCCC1 (configuration not stated) | inactive | inactive | inactive | inactive | inactive | inactive | –
13 | COc1ccc(-c2nc3c(c4c2C[C@H](c2ccccc2)OC4)CN(C(=O)Nc2cccc(C#N)c2)CC3)c(C)c1 | – | inactive | inactive | inactive | inactive | inactive | 2.23% [at 1.12 µM]
14 | C=CCOC(=O)NC(c1ccc(F)c(F)c1)C(C(=O)COC)C(=O)OC (configuration not stated) | inactive | inactive | inactive | inactive | inactive | inactive | –
15 | COC(=O)CC1=CO[C@@H](O)[C@@H]2C(CO)=CC[C@@H]12 | inactive | inactive | inactive | inactive | inactive | inactive | –
16 | C[C@H]1Cc2c(-c3ccccc3)nc3c(c2CO1)CN(C(=O)c1cccnc1)CC3 | inactive | inactive | inactive | inactive | inactive | inactive | –
17 | COc1cccc([C@@H]2Oc3ccc(Br)cc3C[C@@H]2OC(=O)N[S+](=O)([O-])c2ccc(C)cc2)c1 | inactive | inactive | inactive | inactive | inactive | inactive | –
18 | COC(=O)CCCC1=CC2=CC(=O)C(C)(OC(=O)c3cccs3)C(=O)C2=CN1Cc1ccco1 (configuration not stated) | inactive | inactive | inactive | inactive | inactive | inactive | –
19 | COC(=O)C1=C2C=CCCN2C(=O)NC1c1ccccc1 (configuration not stated) | inactive | inactive | inactive | inactive | inactive | inactive | –
20 | O=C1[C@@H]2[C@H]3[C@H](O)[C@H](O)CC(=NOC[C@@H](O)COCc4ccco4)[C@H]3CC[C@H]2C(=O)N1c1ccc(F)cc1F | inactive | inactive | inactive | inactive | inactive | inactive | –
21 | COC(=O)CC=C[C@@H](C)[C@H](NC(=O)OC)c1ccccc1Br | inactive | inactive | inactive | inactive | inactive | inactive | –
22 | O=C1C[C@@H](c2ccccc2)[C@H](c2ccc(Br)cc2)O1 | inactive | inactive | inactive | inactive | inactive | inactive | –
23 | C[C@H]1Cc2c(-c3ccccc3)nc3c(c2CO1)CN(C(=O)Nc1cccc(C#N)c1)CC3 | – | inactive | inactive | inactive | inactive | inactive | -4.46% [at 1.12 µM]
24 | COC(=O)C1=C(C)N(Cc2ccco2)C(=O)NC1c1ccco1 (configuration not stated) | inactive | inactive | inactive | inactive | inactive | inactive | –
25 | COC1=C[C@H](C(=O)NCCOC(C)=O)[C@H](C)[C@@H](c2ccccc2)CC1=O | inactive | inactive | inactive | inactive | inactive | inactive | –
26 | COCCN1C(=O)N[C@@H](c2ccccc2)[C@H](C(C)=O)[C@H]1C | inactive | inactive | inactive | inactive | inactive | inactive | –

Row | Structure (SMILES) | Potency [1] | Potency [2] | Potency [3] | Potency [4] | Potency [5] | Potency [6] | activity, negative = inhibition [1]
27 | CCOC(=O)OC[C@H]1O[C@H](C#Cc2ccc(F)cc2F)C=C[C@H]1OC(=O)OCC | inactive | inactive | inactive | inactive | inactive | inactive | –
28 | C=CC[C@@](C(C)=O)(C(=O)OC)[C@@H](NC(=O)OC(C)(C)C)c1ccccc1 | inactive | inactive | inactive | inactive | inactive | inactive | –
29 | CCN(CC)CCCN=C1NC(c2ccccc2)C(C(=O)OC)=C(C)N1CC (configuration not stated) | inactive | inactive | inactive | inactive | inactive | inactive | –
30 | CCCCCCCc1cc2ccccc2c2c(C(C)=O)c(-c3ccccc3)c(C(=O)OC)n12 | inactive | inactive | inactive | inactive | inactive | inactive | –
31 | COC(=O)C1(C(=O)OC)Cc2conc2[C@@H]1c1ccccc1 | inactive | inactive | inactive | inactive | inactive | inactive | –
32 | CCCCCCCc1cc2ccccc2c(=O)o1 | inactive | inactive | inactive | inactive | inactive | inactive | –
33 | CCOC(=O)C1(C(=O)OCC)Cc2ccc(C(C)=O)cc2C1 | inactive | inactive | inactive | inactive | inactive | inactive | –
34 | COc1cc(O)c(C(=O)C=Cc2ccc3c(c2)OCO3)c(OC)c1 | inactive | inactive | inactive | inactive | inactive | inactive | –
35 | C[C@@H]1C=CCCO[C@]12C(=O)Nc1ccccc12 | inactive | inactive | inactive | inactive | inactive | inactive | –
36 | Cc1ccc(C(O)C2=CCCC2=O)cc1 (configuration not stated) | inactive | inactive | inactive | inactive | inactive | inactive | –
37 | COC(=O)N1C(c2ccccc2)=Cc2ccccc2C1C1(C(=O)OC)CCCC1=O (configuration not stated) | inactive | inactive | inactive | inactive | inactive | inactive | –
38 | CC=CCCN1C=C(C(=O)OCC)C(c2ccccc2)NC1=O (configuration not stated) | inactive | inactive | inactive | inactive | inactive | inactive | –
39 | CCOC(=O)CN1C(=O)[C@]2(OCCC=C[C@@H]2C)c2ccccc21 | inactive | inactive | inactive | inactive | inactive | inactive | –
40 | C=CCOC(=O)NC(CC(=Nc1ccc(OC)cc1)C(=O)OC)c1ccccc1 (configuration not stated) | inactive | inactive | inactive | inactive | inactive | inactive | –
41 | CC12C=C(C=CC=Cc3ccco3)C(C)(C1)C(C=Cc1ccco1)CC2=O (configuration not stated) | inactive | inactive | inactive | inactive | inactive | inactive | –
42 | CC(=CCO)CCO | inactive | inactive | inactive | inactive | inactive | inactive | –
43 | O=C1c2ccccc2C(=O)N1CCCC[C@]12Cc3c(ccc4ccccc34)[C@H](O1)c1c(cc(-c3ccccc3)oc1=O)O2 | 753 nM (active) | 536 nM (active) | 379 nM (active) | 536 nM (active) | 1510 nM (active) | inactive | –
44 | COC(=O)CC=C[C@@H](C)[C@H](OC)c1c(Br)ccc2c1OCO2 | inactive | inactive | inactive | inactive | inactive | inactive | –
45 | C#CC1(O)C(OC)=CC2C(=O)C1C(c1ccccc1)C2C (configuration not stated) | inactive | inactive | inactive | inactive | inactive | inactive | –
46 | C=CC[C@@H]1C=C[C@H](ON=C[C@@H](C)[C@H](OCc2ccccc2)C(C)C)[C@H](CO)O1 | inactive | inactive | inactive | inactive | inactive | inactive | –
47 | CC1(C)O[C@@H](C(O)(c2cc(C(F)(F)F)cc(C(F)(F)F)c2)c2cc(C(F)(F)F)cc(C(F)(F)F)c2)[C@H](C(O)(c2cc(C(F)(F)F)cc(C(F)(F)F)c2)c2cc(C(F)(F)F)cc(C(F)(F)F)c2)O1 | inactive | inactive | inactive | inactive | inactive | inactive | –
48 | CCOC(=O)CCN1C(=O)[C@@H]2[C@H]3[C@H](O)[C@H](O)CC(=NOCC(C)C)[C@@H]3CC[C@H]2C1=O | inactive | inactive | inactive | inactive | inactive | inactive | –
49 | COC(=O)[C@@]1(C=C2c3ccc(OC)cc3[C@@H](OC)[C@@H]2C)[C@@H]2C=CC[C@@H]21 | inactive | inactive | inactive | inactive | inactive | inactive | –
50 | COC(=O)CCCC1=CC2=CC(=O)C(C)(O)C(=O)C2=CO1 (configuration not stated) | inactive | inactive | inactive | inactive | inactive | inactive | –
51 | COC[C@H]1O[C@]2(c3ccccc3)CO[C@@H]1[C@@H](C=Cc1ccccc1)C2 | inactive | inactive | inactive | inactive | inactive | inactive | –
52 | COC(=O)[C@H](C=C[C@H](C)Cc1cc(Br)cc(OCc2ccccc2)c1OC)OCc1ccccc1 | inactive | inactive | inactive | inactive | inactive | inactive | –
